Rows were chosen to be rich in hits. Some 3.5% of all compounds tested hit in one or more screens of this group.
Pf apPOL inh: Pf-apPOL DNA polymerase inhibition | Recombinant Pf-apPOL, molecular beacon fluorescence, 1.5 h | inhibition, % at 10 µM | 210,000 tested, 0.25% active
mHTT-CaM PPI inh: mHTT-calmodulin interaction abrogation; AlphaScreen His-mHTT/GST-CaM binding, luminescence; inhibition, % at 15 µM; 190,000 tested, 3.6% active; AID 1671202;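 note: 0% = both proteins with DMSO and 100% = one protein alone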
* marks the source's active call; other numbers are inactive results; nt = no result shown. Cut-off read from the data, not from the text of the source: active = inhibition above about 50%; inactive = the rest.

SMILES	Pf apPOL inh	mHTT-CaM PPI inh
COc1ccccc1OCC(=O)Nc1ccc(C(C)=O)cc1	8	-4
Cc1cccc(NC(=O)N2CC3CCCN3c3ccccc32)c1C (stereo not drawn)	-3	30
Cc1ccc(C2=NC3(CCN(C)CC3)NC(c3cc(Br)ccc3O)C2)cc1 (stereo not drawn)	-3	26
O=C1CC(c2ccccc2)CC2=C1C(c1ccc(F)cc1)Nc1ccccc1N2 (stereo not drawn)	-13	11
COc1ccc(Nc2nc(N(C)C)nc3nccnc23)cc1	-20	55*
CN(C)c1ccc([N+](=O)[O-])cc1/C=C1\C(=O)NN(c2ccc(F)cc2)C1=O	6	10
COc1ccc(/C=C2\Sc3ccccc3C2=O)cc1Br	-7	13
CCn1c(N2CCC(C(=O)NCc3ccco3)CC2)cc(=O)n(C)c1=O	-4	52*
COc1cc(C2C3=C(Nc4c2c(=O)[nH]c(=O)n4C)c2ccccc2C3=O)ccc1O (stereo not drawn)	-2	10
Cc1cccc(-c2nnc(C)c(N3CCN(C)CC3)n2)c1	0	0
COC(=O)C(C)NC(=O)N1CCC2(CC1)Nc1cc(F)ccc1-n1cccc12 (stereo not drawn)	4	38
CCN(CC)c1ccc(/C=C2/C(=O)ON=C2C)cc1	0	50*
CCCn1c(N2CCCC(C(=O)NC3CC3)C2)nc2ccccc21 (stereo not drawn)	-10	1
CCC(=O)N1CCN(S(=O)(=O)c2ccc(C)cc2)C1c1ccc(N(C)C)cc1 (stereo not drawn)	-9	18
COc1ccc(-c2noc(C3CCCN3C(=O)NCCc3ccccc3)n2)cc1 (stereo not drawn)	-6	18
CCCN1C(=O)S/C(=C/c2cn(CC(=O)N3CCOCC3)c3ccccc23)C1=O	-2	19
O=C(CN1CCC(c2nc(-c3ccc(F)cc3)no2)CC1)Nc1ccc(F)cc1	0	0
Cc1ccc(-n2cc(C(=O)NCc3cccnc3)nn2)cc1	-1	1
Cc1ccn2c(NC(=O)C(C)C)c(-c3cccc(F)c3)nc2c1	5	-1
Cc1nc2ncccn2c1-c1csc(NCc2ccccc2)n1	-2	7
Cn1cc2c3c(cccc31)CN(C(=O)C1CCCCC1)CC2	-6	62*
COc1cc(CNC(=O)C2CCN(c3nc4cccnc4s3)CC2)cc(OC)c1OC	-3	-9
Cc1ccc2c(c1)/C(=C/c1nc3ccccc3c(=O)n1C)C(=O)N2	-2	26
CC(C)c1ccc(NC(=O)C(=O)NC2CCCC2)cc1	-4	-9
CN(C)c1ccc(C(=O)Nc2nc(C(C)(C)C)cs2)cc1[N+](=O)[O-]	-8	62*
SMILES	Pf apPOL inh	mHTT-CaM PPI inh
O=C(Nc1cccc(F)c1)N1CCc2c(nc3cc(-c4ccccc4Cl)[nH]n3c2=O)C1	0	73*
COc1ccc(OC)c(CNc2cc([N+](=O)[O-])ccc2OC)c1	22	-3
Cc1ccc(C(=O)CN2C(=C(O)c3ccccc3)C(=O)c3ccccc3S2(=O)=O)c(C)c1	-7	59*
CC(=O)CC[C@H]1[C@@H](C#N)[C@H](C(C)C)CC[C@@]1(C)OC(C)=O	nt	-4
C=CCN1C(=O)CC(Nc2ccc(CC)cc2)C1=O (stereo not drawn)	-3	-3
COc1ccc(Cl)cc1S(=O)(=O)N1CCc2nc(C)ncc2C1	-1	13
CCN1c2cc(C)ccc2-n2cccc2C12CCN(C(=O)Nc1cccc(F)c1)CC2	5	72*
COc1cc(C(=O)Nc2sc3c(c2C(=O)O)CCC(C)C3)cc(OC)c1OC (stereo not drawn)	-3	3
O=C(NCc1ccco1)N1CCc2nc3cc(-c4ccccc4Cl)[nH]n3c(=O)c2C1	27	68*
C/C=C/COc1nc2c(c(=O)n(C)c(=O)n2C)n1C	1	-7
O=[N+]([O-])c1ccccc1CN1CCN(C2CCN(Cc3ccccc3)CC2)CC1	-6	2
CCNc1cc(N2CCC(CCC(=O)NCc3ccc(F)cc3)CC2)ncn1	-5	3
Cc1ccnc(NC(=O)C2CCCN(c3cc(-n4cccn4)ncn3)C2)c1 (stereo not drawn)	-2	49
O=C1CC(c2ccccc2)CC2=C1C(c1ccccc1C(F)(F)F)Nc1ccccc1N2 (stereo not drawn)	-4	19
Cc1ccccc1C(=O)NC1CCc2[nH]c3ccc(Br)cc3c2C1 (stereo not drawn)	0	100*
Cc1ccc(C)c(NC(=O)C2CC(=O)OC23CCCCC3)c1 (stereo not drawn)	-15	-5
O=C1OC(c2ccccc2)=NC1=Cc1cn(-c2ccccc2)nc1-c1cccs1	-9	nt
Cc1ccc(C2CC(C(F)(F)F)n3ncc(C(=O)N4CCC(C)CC4)c3N2)cc1 (stereo not drawn)	0	22
Cn1nc(COCc2ccc(Cl)cc2)c2c1CCN(C(=O)Nc1ccccc1)C2	-1	44
CCC(Sc1nc2ccccc2o1)C(=O)Nc1nnc(C)s1 (stereo not drawn)	85*	0
Cc1cc(C(=O)Nc2cccc(-c3nc4ccccc4s3)c2)on1	54*	-2
Fc1ccc(C2Nc3ccccc3C3C=CCC32)cc1 (stereo not drawn)	16	87*
CCOC1=NN(c2ccc([N+](=O)[O-])cc2)C(=O)/C1=C\c1ccccc1C(F)(F)F	-3	62*
O=C(NCc1cccnc1)c1ccn2c(-c3ccc(Cl)cc3)nnc2c1	9	6
COc1ccccc1/C=C1\C(=O)Nc2ccc(Br)cc21	3	30
SMILES	Pf apPOL inh	mHTT-CaM PPI inh
CCCn1ncc(N2CCC(C(=O)Nc3ccc(OC)cc3OC)CC2)cc1=O	-2	20
O=c1c(C=NCCN2CCOCC2)c(C(F)(F)F)[nH]n1-c1nc2ccccc2s1	3	4
Cc1nc(C)c(Cc2ccccc2)c(N2CCN(C(=O)c3ccc(F)cc3)CC2)n1	-2	8
Cc1ccccc1NS(=O)(=O)c1ccc(-c2ccccc2)cc1	-14	80*
Cc1ccc(NC(=O)CN2C(=O)C3CCCN3C(=O)c3ccc(F)cc32)cc1 (stereo not drawn)	-7	-3
Cc1ccc(S(=O)(=O)N=Cc2ccccc2I)cc1	2	-2
Cn1nc(-c2nc(-c3cccc(F)c3)no2)c2c1CCN(C(=O)c1cccs1)C2	-1	61*
CC(=O)c1ccc(N2CCN(C(=O)c3csc(Nc4ccccn4)n3)CC2)cc1	-6	-4
COc1ccccc1C(=O)N1CCCC(C)(C(=O)NCc2cccc(F)c2)C1 (stereo not drawn)	5	-2
O=C(CN1CCN(c2ccc(Cl)cc2)CC1)Nc1ccc(Cl)c(C(F)(F)F)c1	-2	51*
CC(C)(C)c1ccc(C(=O)N2CCC(=O)N([C@H](COCc3ccc(Cl)cc3)Cc3ccccc3)CC2)cc1	-1	48
CCOc1cccc2cc(C(N)=O)c(=Nc3ccc(C(=O)O)cc3)oc12	-5	-3
COc1ccc(C2CC(=O)Oc3c(C(CCN4CCCC(C)C4)c4ccc(N(C)C)cc4)c(OC)cc(OC)c32)cc1 (stereo not drawn)	-6	101*
Cc1ccc2c(C)nc(N=C(N)N)nc2c1	5	7
Cc1nc(-c2ccncc2)nc2c1CCC(=O)N2Cc1ccncc1	14	6
c1ccc2c(N3CCN(c4ncnc5ccccc45)CC3)ncnc2c1	57*	-4
O=c1cc(Nc2ccc(OC(F)(F)F)cc2)c2ccccc2o1	-3	nt
O=C(c1ccco1)N1CCCC2(C1)Nc1ccccc1NC2=NC1CCCC1 (stereo not drawn)	-1	79*
CC1CCN(c2nc3c(=O)[nH]cnc3n2C2OC(CO)C(O)C2O)CC1 (stereo not drawn)	nt	-6
